The source made the active and inactive calls. How the calls were made is not given here.
Biological target: Thyroid hormone receptor beta (Homo sapiens) (UniProt P10828)
Experiment: Irreversible Binding Assay for Inhibitors of the Interaction of Thyroid Hormone Receptor and Steroid Receptor Coregulator 2
Details: TRb LBD-SRC2 peptide FP after dialysis, at 100 µM
Description: NIH Molecular Libraries Probe Production Network [MLPCN] NIH Chemical Genomics Center [NCGC] MLPCN Grant: DK058080 Assay Provider: R. Kip Guy, St. Jude Children's Research Hospital NCGC Assay Overview: Thyroid receptor (TR) regulates many homeostatic processes including basal metabolism, cardiovascular function, body weight, and lipid trafficking. TR modulators are potential therapeutics for obesity and hyperlipidemias but current thyroid analogs have undesirable side effects, particularly cardiac stimulation. To identify whether inhibitors irreversibly block the interaction of TR with the steroid receptor coregulator 2 (SRC2), a fluorescence polarization assay was used (Arnold et al., 2006). […]
NCGC Assay Protocol Summary: One milliliter TRb (1 uM) was incubated with DMSO (4 %), SRC2-2 peptide (100 uM) or compound (100 uM) for 3 hr in assay buffer (20 mM Tris hydrochloride, pH 7.4, 100mM NaCl, 10% glycerol, 1mM EDTA, 0.01% NP-40, 1mM DTT, 1uM T3 and 4% DMSO). […] The protein samples were concentrated using a 10K spin filter column (Amicon Ultra, Millipore) and then quantified by Bradford analysis. For each sample, 20 uL assay buffer containing 2 uM TRb and 40 nM SRC2 Texas Red probe was incubated in a 384 well plate for 3 hr at ambient temperature and read by an Envision (Perkin Elmer) to detect fluorescence polarization of SRC2-2 Texas Red (555 nm excitation and 632 nm emission). […]

Chain of Thyroid hormone receptor beta (Homo sapiens) (P10828 whole entry, looked up): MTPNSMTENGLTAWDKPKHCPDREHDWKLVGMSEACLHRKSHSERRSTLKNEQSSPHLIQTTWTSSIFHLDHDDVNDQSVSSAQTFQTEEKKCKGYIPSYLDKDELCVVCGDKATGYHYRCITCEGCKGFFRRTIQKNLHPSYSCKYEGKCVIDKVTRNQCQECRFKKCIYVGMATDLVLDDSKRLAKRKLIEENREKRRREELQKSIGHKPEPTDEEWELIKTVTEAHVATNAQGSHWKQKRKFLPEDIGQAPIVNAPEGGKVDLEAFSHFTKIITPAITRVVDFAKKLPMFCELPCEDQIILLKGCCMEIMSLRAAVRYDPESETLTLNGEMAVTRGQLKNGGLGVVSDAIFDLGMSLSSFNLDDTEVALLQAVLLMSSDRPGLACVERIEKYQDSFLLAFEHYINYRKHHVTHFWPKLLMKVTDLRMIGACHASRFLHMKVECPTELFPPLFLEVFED

| Compound | activity change, negative = inhibition |
| --- | --- |
| CC1(C)C2CCC1(C)C(NC(=O)COC(=O)c1ccc(S(C)(=O)=O)c([N+](=O)[O-])c1)C2 (stereo unspecified) | -96% (active) |

— PubChem BioAssay AID2552 (National Center for Advancing Translational Sciences (NCATS), 2010)
